Experimental data: ChEMBL document CHEMBL1961873, “Compounds: GSK PKIS; Assays: Nanosyn kinase panel” (2012)

Columns and labels:
[1] = target: Mitogen-activated protein kinase kinase kinase kinase 4 (Homo sapiens) (UniProt O95819); settings: at 1 µM;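 also: reported figure is an averaged inhibition value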
[2] = target: Dual specificity mitogen-activated protein kinase kinase 1 (Homo sapiens) (UniProt Q02750); settings: at 0.1 µM
[3] = target: Dual specificity mitogen-activated protein kinase kinase 1 (Homo sapiens) (UniProt Q02750); settings: at 1 µM
[4] = target: Misshapen-like kinase 1 (Homo sapiens) (UniProt Q8N4C8); settings: at 0.1 µM
[5] = target: Misshapen-like kinase 1 (Homo sapiens) (UniProt Q8N4C8); settings: at 1 µM
[6] = target: T1, Serine/threonine-protein kinase 4 (Homo sapiens) (UniProt Q13043); settings: at 0.1 µM
T1 sequence (whole entry): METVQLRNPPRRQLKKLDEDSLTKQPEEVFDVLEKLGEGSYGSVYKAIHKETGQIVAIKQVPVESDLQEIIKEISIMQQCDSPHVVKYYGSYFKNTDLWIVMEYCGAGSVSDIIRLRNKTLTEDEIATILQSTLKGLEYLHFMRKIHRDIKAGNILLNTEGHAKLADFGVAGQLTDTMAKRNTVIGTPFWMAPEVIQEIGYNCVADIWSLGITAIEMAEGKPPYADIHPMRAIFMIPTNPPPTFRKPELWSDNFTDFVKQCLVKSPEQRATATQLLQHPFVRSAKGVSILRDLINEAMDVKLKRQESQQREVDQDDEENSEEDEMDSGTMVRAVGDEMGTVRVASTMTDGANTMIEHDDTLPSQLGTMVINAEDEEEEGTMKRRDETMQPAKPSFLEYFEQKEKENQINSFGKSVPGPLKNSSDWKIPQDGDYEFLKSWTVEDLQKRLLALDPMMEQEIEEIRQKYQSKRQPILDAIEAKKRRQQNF

[7] = target: T1, Serine/threonine-protein kinase 4 (Homo sapiens); settings: at 1 µM
[8] = target: T2, Serine/threonine-protein kinase 3 (Homo sapiens) (UniProt Q13188); settings: at 0.1 µM
T2 sequence (whole entry): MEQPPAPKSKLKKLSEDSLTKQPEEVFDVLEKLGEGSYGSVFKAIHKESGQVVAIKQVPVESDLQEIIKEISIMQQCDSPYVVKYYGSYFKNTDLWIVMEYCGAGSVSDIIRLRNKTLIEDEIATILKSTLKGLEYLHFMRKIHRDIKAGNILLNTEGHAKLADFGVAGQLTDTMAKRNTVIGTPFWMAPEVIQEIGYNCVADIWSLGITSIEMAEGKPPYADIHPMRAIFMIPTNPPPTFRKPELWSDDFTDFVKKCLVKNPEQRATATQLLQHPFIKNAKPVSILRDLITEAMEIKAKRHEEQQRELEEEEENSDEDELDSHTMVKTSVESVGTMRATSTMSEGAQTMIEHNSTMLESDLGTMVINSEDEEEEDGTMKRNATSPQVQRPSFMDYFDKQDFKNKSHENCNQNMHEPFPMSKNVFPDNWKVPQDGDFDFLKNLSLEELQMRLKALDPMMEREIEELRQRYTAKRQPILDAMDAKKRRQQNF

[9] = target: T2, Serine/threonine-protein kinase 3 (Homo sapiens); settings: at 1 µM
[10] = target: Serine/threonine-protein kinase 26 (Homo sapiens) (UniProt Q9P289); settings: at 0.1 µM
[11] = target: Serine/threonine-protein kinase 26 (Homo sapiens) (UniProt Q9P289); settings: at 1 µM
[12] = target: Serine/threonine-protein kinase PAK 1 (Homo sapiens) (UniProt Q13153); settings: at 0.1 µM
[13] = target: Serine/threonine-protein kinase PAK 1 (Homo sapiens) (UniProt Q13153); settings: at 1 µM
[14] = target: Serine/threonine-protein kinase PAK 2 (Homo sapiens) (UniProt Q13177); settings: at 0.1 µM
[15] = target: Serine/threonine-protein kinase PAK 2 (Homo sapiens) (UniProt Q13177); settings: at 1 µM
[16] = target: Serine/threonine-protein kinase PAK 3 (Homo sapiens) (UniProt O75914); settings: at 0.1 µM
[17] = target: Serine/threonine-protein kinase PAK 3 (Homo sapiens) (UniProt O75914); settings: at 1 µM
[18] = target: Serine/threonine-protein kinase PAK 5 (Homo sapiens) (UniProt Q9P286); settings: at 0.1 µM
[19] = target: Serine/threonine-protein kinase PAK 5 (Homo sapiens) (UniProt Q9P286); settings: at 1 µM
[20] = target: Serine/threonine-protein kinase PAK 6 (Homo sapiens) (UniProt Q9NQU5); settings: at 0.1 µM;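 also: mean PAK6 inhibition reported from the GSK PKIS screen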

Sequence of Serine/threonine-protein kinase PAK 5 (Homo sapiens) (Q9P286 whole entry, looked up): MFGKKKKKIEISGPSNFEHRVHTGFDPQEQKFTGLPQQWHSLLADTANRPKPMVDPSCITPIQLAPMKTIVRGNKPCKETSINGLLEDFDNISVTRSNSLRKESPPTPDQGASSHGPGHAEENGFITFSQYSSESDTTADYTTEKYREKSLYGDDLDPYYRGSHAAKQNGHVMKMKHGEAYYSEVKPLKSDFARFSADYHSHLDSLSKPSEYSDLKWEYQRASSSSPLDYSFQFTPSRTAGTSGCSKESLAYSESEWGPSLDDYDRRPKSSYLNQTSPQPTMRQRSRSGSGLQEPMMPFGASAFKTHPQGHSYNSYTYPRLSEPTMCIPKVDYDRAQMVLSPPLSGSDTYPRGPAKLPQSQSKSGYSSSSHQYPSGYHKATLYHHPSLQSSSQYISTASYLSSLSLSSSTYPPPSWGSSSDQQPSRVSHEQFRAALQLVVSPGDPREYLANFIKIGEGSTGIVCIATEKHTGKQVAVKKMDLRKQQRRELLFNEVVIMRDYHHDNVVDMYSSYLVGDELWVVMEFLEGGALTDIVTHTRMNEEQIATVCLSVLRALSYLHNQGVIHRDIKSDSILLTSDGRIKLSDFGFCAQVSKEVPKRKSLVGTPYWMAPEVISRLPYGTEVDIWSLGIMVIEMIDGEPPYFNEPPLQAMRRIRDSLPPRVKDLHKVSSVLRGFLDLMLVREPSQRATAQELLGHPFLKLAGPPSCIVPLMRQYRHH
Sequence of Dual specificity mitogen-activated protein kinase kinase 1 (Homo sapiens) (Q02750 whole entry): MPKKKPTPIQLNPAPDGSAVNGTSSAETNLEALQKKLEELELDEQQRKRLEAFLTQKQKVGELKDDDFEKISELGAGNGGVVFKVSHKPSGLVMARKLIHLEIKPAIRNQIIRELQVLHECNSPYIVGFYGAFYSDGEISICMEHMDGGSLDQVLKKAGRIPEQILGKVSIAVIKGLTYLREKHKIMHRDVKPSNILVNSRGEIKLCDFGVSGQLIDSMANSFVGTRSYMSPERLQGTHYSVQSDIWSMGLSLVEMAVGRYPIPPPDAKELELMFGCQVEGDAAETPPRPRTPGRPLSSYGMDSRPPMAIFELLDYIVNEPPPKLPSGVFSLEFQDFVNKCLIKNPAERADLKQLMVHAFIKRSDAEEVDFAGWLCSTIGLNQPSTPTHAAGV
Sequence of Mitogen-activated protein kinase kinase kinase kinase 4 (Homo sapiens) (O95819 2-1239 limits assumed): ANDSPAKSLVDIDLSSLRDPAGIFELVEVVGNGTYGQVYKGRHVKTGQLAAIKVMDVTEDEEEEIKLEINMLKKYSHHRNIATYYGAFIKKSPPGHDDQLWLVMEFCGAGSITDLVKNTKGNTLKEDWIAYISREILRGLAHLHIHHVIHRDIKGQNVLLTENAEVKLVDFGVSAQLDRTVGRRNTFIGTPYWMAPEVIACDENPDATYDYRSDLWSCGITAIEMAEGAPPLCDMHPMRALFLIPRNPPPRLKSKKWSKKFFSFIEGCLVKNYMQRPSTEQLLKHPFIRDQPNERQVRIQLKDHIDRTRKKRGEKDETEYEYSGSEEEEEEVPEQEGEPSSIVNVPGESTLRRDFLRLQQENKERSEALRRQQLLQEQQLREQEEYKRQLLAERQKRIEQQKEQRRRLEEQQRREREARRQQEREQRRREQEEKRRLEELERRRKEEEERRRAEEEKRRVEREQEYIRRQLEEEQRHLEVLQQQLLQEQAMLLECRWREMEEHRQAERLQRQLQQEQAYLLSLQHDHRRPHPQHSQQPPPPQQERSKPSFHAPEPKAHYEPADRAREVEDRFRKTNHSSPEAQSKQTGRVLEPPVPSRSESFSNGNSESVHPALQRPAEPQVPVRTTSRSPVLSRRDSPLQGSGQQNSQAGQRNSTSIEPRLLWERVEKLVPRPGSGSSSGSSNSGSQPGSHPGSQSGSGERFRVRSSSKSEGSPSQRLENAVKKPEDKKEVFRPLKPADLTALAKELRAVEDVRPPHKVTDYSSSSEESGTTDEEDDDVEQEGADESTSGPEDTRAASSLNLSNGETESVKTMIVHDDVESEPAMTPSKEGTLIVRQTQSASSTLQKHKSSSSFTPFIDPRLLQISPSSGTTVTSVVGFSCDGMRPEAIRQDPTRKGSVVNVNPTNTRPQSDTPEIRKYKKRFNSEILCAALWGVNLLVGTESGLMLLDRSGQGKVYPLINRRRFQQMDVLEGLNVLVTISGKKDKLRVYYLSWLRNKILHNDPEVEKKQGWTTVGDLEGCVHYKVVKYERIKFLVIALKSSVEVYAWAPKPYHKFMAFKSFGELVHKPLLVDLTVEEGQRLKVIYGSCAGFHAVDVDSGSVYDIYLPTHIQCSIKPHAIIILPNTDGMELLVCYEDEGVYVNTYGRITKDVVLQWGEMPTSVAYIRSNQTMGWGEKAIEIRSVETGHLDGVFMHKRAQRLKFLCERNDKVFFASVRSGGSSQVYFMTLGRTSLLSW
Sequence of Serine/threonine-protein kinase PAK 3 (Homo sapiens) (O75914 whole entry, looked up): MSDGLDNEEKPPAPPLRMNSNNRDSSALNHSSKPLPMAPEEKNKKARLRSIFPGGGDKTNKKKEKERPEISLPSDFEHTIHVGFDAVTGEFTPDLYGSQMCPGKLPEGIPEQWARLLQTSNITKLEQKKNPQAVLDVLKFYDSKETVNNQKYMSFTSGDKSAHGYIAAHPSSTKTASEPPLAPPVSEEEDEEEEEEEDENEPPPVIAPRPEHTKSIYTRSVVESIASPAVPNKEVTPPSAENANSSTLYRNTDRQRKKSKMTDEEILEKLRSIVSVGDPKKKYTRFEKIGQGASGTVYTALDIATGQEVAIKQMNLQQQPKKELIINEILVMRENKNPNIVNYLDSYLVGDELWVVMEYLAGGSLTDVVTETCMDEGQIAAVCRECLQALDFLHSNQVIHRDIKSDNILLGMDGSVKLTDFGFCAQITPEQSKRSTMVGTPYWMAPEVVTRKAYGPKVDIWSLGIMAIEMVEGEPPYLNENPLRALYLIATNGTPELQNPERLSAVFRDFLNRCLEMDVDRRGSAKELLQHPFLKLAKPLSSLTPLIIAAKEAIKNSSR
Sequence of Serine/threonine-protein kinase 26 (Homo sapiens) (Q9P289 2-416 limits assumed): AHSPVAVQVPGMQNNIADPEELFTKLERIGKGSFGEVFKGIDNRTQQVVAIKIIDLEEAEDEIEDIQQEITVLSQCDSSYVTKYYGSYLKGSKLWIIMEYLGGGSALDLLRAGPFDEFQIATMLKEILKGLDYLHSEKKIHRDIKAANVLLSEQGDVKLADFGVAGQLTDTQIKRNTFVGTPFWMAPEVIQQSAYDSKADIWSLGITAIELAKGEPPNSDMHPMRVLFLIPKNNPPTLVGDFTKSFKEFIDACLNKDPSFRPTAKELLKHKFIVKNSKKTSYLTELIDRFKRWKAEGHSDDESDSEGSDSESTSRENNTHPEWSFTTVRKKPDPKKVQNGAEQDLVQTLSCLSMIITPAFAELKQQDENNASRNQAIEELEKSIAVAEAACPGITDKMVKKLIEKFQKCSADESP
Sequence of Serine/threonine-protein kinase PAK 1 (Homo sapiens) (Q13153 whole entry): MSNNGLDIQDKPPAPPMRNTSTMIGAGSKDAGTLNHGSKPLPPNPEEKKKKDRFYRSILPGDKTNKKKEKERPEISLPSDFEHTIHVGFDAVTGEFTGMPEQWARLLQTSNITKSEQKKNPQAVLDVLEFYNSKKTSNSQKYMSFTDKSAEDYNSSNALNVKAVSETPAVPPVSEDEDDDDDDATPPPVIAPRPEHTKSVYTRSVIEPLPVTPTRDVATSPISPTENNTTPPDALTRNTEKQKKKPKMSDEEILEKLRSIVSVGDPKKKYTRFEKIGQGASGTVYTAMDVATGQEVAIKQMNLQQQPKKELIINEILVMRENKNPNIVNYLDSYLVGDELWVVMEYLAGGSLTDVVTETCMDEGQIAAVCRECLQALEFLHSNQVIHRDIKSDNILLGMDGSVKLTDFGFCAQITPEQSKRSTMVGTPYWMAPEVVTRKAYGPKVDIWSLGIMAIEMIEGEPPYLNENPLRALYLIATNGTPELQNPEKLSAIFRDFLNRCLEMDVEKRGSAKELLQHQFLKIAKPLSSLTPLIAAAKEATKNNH
Sequence of Serine/threonine-protein kinase PAK 2 (Homo sapiens) (Q13177 whole entry): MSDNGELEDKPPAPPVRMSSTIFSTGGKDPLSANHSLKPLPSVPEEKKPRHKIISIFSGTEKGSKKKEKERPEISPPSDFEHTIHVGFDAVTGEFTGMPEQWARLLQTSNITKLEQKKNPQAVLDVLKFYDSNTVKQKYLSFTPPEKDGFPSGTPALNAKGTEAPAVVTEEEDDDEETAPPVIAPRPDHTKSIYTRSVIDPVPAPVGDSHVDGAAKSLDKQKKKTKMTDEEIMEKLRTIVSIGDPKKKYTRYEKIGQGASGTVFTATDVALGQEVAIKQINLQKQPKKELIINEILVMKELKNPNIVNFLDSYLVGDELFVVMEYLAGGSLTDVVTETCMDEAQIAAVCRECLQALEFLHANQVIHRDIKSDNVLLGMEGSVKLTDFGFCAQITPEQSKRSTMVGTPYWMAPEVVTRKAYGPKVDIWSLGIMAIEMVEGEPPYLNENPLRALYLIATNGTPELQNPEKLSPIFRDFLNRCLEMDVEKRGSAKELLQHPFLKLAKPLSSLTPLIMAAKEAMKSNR

| SMILES | inhibition [1] [%] | inhibition [2] [%] | inhibition [3] [%] | inhibition [4] [%] | inhibition [5] [%] | inhibition [6] [%] | inhibition [7] [%] | inhibition [8] [%] | inhibition [9] [%] | inhibition [10] [%] | inhibition [11] [%] | inhibition [12] [%] | inhibition [13] [%] | inhibition [14] [%] | inhibition [15] [%] | inhibition [16] [%] | inhibition [17] [%] | inhibition [18] [%] | inhibition [19] [%] | inhibition [20] [%] |
| --- | --- | --- | --- | --- | --- | --- | --- | --- | --- | --- | --- | --- | --- | --- | --- | --- | --- | --- | --- | --- |
| Cc1ccc(O)cc1Nc1ccnc2cc(-c3ccccn3)ccc12 | 75.5 | 6.05 | 4.87 | 21.3 | 65.2 | 7.99 | 8.81 | 8.56 | 6.61 | -2.79 | -0.53 | 7.92 | 8.64 | 3.37 | 2.71 | 4.92 | 5 | 3.23 | 0.07 | 4.84 |
| CCCN(CCS(C)(=O)=O)Cc1ccc(-c2ccc3ncnc(Nc4ccc(OCc5cccc(F)c5)c(Cl)c4)c3c2)o1 | 11.1 | 1.53 | 1.76 | 2.96 | 7.61 | 2.67 | 4.13 | 0.87 | 2.11 | 0.58 | 2.97 | 5.02 | 3.91 | 0.72 | 0.92 | 1.58 | 2.05 | 3.25 | 9.68 | -9.75 |
| COc1ccc(-c2nn3ncccc3c2-c2ccnc(Nc3ccc4c(c3)OCCO4)n2)cc1 | 9.82 | 0.5 | 1.59 | 3.01 | 7.26 | -0.55 | 1.99 | -0.94 | -0.28 | 0.86 | 0.26 | 3.86 | -2.26 | -0.29 | 0.11 | 1.09 | 1.51 | -2.13 | -5 | 1.12 |
| CC(=O)NCc1cccc(C#Cc2cncnc2Nc2ccc(OCc3cccc(F)c3)c(Cl)c2)c1 | 7.74 | 1.45 | 1.08 | 2.48 | 8.64 | 1.57 | 5.79 | 0.67 | 3.55 | -0.27 | 2.49 | 4.19 | 4.46 | -0.34 | -0.13 | -0.22 | 0.22 | 2.64 | -5.66 | 3.99 |
| N#Cc1c(NC(=O)c2ccc(F)cc2)sc2c1CCCC2 | 5.3 | 1.23 | 1.68 | 2.23 | 4.89 | -0.35 | 2.59 | 0.16 | 3.36 | -0.1 | 2.43 | -0.82 | 3.8 | 0.64 | 0.15 | 1.5 | 1.26 | -0.93 | -0.51 | -7.52 |
| CCn1c(-c2nonc2N)nc2c(C#CC(C)(C)O)ncc(OC3CCNCC3)c21 | 6.21 | 1.98 | 3.44 | 4.48 | 5.83 | 1.6 | 4.54 | 3.55 | 6.04 | 0.64 | 4.19 | 2.8 | 8.91 | 1.98 | 13.5 | 2.99 | 8.39 | 34.6 | 80.1 | 14.6 |
